Experimental data as given in ChEMBL document CHEMBL3988442, “University of Dundee, Small-Polar-MMV Screening Library” (2021).
For some assays here: Measured potencies and affinities stand elsewhere.

How the values were obtained:
Set-up in all cases: scale not given: direction of the effect not stated beside the values
[1] = molecular target: Protein translocase subunit SecA (Escherichia coli (strain K12)) (UniProt P10408); experiment: Assay to Identify E. coli SecA ATPase Inhibitors; format: functional; conditions: 30 µM
[2] = molecular target: T1, Ubiquitin-activating enzyme e1, putative (Leishmania donovani (strain BPK282A1)) (UniProt E9BSI1); experiment: Leishmania donovani Ubiquitin Activating Enzyme (LdE1); format: functional; conditions: 30 µM
T1 sequence (whole entry): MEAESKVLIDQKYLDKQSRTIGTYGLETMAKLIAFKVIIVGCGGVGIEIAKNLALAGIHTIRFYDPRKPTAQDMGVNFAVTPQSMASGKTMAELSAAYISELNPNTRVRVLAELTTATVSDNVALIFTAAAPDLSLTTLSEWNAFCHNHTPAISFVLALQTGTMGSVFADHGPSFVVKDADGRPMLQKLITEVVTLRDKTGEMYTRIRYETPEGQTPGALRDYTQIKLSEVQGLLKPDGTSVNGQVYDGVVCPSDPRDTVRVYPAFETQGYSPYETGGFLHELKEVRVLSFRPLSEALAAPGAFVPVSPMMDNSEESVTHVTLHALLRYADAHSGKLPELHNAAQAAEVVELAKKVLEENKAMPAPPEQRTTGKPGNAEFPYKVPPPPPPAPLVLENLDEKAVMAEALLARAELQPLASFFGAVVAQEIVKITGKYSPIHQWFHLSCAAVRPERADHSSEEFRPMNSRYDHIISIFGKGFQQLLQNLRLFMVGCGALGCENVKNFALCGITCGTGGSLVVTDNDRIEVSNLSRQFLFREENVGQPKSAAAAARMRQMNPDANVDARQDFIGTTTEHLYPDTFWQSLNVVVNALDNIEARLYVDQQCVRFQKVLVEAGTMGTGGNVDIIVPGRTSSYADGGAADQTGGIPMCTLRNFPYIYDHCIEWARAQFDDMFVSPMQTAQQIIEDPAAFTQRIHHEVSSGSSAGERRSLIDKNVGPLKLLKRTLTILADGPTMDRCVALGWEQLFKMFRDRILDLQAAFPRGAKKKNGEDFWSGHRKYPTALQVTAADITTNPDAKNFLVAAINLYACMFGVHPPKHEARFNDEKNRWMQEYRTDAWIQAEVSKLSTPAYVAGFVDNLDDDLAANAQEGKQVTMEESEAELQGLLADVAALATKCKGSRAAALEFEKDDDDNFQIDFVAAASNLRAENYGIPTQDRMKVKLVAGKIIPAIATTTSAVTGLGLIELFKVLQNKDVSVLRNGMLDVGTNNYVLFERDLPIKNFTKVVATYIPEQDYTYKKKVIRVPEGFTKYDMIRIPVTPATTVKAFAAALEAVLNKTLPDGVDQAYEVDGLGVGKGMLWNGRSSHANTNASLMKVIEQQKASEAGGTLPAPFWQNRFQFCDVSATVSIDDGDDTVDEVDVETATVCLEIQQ

[3] = molecular target: AMP-activated protein kinase, AMPK (Homo sapiens) (UniProt P54646+O43741+P54619+Q9UGJ0+Q9Y478+Q13131+Q9UGI9); experiment: AMP-dependent Kinase enzyme assay. An in vitro enzyme assay that detects ADP turnover that is directly proportional to AMPK activity. This uses naive AMPK that is activated during the assay with MK-8722; format: functional; conditions: 30 µM
[4] = molecular target: Sialic acid-binding Ig-like lectin 9 (Homo sapiens) (UniProt Q9Y336); experiment: Hs-Siglec9 ALPHAscreen SOP 20170721; conditions: 10 µM
Trypanosoma cruzi = experiment: Trypanosoma cruzi phosphomannomutase and mannose-1-phosphate guanylyltransferase assay; format: functional; conditions: 10 µM
[5] = molecular target: T2, Arginase-2, mitochondrial (Homo sapiens) (UniProt P78540); experiment: in vitro enzyme assay to detect the production of urea directly proportional to the activity of Arginase II; format: functional; conditions: 33.3 µM; also: in the data most compounds retested in dose-response had high values
T2 sequence (whole entry): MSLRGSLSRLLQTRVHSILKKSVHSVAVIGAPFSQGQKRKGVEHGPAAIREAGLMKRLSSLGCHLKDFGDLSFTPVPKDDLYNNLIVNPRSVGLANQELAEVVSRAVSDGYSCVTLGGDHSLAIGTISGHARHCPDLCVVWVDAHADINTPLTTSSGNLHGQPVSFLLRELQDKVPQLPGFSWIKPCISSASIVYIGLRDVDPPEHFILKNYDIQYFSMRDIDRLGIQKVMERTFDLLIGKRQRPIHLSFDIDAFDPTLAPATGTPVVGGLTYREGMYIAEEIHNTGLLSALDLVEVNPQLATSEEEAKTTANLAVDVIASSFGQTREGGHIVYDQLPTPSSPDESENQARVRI

[6] = molecular target: T3, Proteasome subunit beta (Trypanosoma cruzi) (UniProt O96673); experiment: Trypanosoma cruzi proteasome chymotrypsin-like activity (TcProtChymo) assay.; also: in the data most compounds retested in dose-response had high values; format: functional; conditions: 9.37 µM
T3 sequence (whole entry): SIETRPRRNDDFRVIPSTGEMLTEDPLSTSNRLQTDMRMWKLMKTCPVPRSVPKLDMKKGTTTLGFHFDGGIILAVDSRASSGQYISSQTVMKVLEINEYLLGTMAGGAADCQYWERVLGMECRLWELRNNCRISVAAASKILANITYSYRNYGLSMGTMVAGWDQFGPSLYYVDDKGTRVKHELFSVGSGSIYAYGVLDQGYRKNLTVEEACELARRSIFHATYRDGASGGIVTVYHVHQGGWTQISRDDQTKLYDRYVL

Homo sapiens = species on record: Homo sapiens; experiment: To identify inhibition of the IFN signalling (Jak-Stat) pathway via expression of an eGFP reporter gene under the control of an IFN-stimulated response element (ISRE) containing MxA promoter.; format: functional; conditions: 30 µM
[7] = molecular target: T4, Tyrosyl-tRNA synthetase, putative (Trypanosoma cruzi (strain CL Brener)) (UniProt Q4DSP6); experiment: Trypanosoma cruzi tyrosyl tRNA synthetase (TcYRS) _High Tyrosine SOP; format: functional; conditions: 30 µM; also: in the data most compounds retested in dose-response had high values
T4 sequence (whole entry): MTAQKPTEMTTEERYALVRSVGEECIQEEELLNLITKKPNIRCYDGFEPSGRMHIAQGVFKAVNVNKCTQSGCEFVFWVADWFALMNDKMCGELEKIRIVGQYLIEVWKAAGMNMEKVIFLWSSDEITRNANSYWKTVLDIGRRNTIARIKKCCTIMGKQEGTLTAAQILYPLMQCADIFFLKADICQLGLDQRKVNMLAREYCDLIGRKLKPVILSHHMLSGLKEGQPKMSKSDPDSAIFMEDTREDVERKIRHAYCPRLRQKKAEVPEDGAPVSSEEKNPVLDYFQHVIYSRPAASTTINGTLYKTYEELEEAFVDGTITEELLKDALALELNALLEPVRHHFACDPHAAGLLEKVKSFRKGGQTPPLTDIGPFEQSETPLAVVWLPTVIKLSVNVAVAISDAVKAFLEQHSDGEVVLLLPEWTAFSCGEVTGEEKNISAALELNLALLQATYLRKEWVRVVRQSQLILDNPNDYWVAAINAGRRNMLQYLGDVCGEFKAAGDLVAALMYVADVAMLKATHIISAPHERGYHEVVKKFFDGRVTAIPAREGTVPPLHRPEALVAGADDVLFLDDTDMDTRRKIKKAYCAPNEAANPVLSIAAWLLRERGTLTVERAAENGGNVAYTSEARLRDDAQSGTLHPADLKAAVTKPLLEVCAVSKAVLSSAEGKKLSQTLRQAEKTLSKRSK

[8] = molecular target: T4, Tyrosyl-tRNA synthetase, putative (Trypanosoma cruzi (strain CL Brener)); experiment: Trypanosoma cruzi tyrosyl tRNA synthetase (TcYRS) SOP; format: functional; conditions: 30 µM
[9] = molecular target: Chromo domain-containing protein 1 (Saccharomyces cerevisiae (strain ATCC 204508 / S288c) (Baker's yeast)) (UniProt P32657); experiment: ScCHD-1 Enzyme Inhibition Assay; format: functional; conditions: 30 µM; also: in the data most compounds retested in dose-response had high values
Chain of Chromo domain-containing protein 1 (Saccharomyces cerevisiae (strain ATCC 204508 / S288c) (Baker's yeast)) (P32657 whole entry, the tested form may be a part): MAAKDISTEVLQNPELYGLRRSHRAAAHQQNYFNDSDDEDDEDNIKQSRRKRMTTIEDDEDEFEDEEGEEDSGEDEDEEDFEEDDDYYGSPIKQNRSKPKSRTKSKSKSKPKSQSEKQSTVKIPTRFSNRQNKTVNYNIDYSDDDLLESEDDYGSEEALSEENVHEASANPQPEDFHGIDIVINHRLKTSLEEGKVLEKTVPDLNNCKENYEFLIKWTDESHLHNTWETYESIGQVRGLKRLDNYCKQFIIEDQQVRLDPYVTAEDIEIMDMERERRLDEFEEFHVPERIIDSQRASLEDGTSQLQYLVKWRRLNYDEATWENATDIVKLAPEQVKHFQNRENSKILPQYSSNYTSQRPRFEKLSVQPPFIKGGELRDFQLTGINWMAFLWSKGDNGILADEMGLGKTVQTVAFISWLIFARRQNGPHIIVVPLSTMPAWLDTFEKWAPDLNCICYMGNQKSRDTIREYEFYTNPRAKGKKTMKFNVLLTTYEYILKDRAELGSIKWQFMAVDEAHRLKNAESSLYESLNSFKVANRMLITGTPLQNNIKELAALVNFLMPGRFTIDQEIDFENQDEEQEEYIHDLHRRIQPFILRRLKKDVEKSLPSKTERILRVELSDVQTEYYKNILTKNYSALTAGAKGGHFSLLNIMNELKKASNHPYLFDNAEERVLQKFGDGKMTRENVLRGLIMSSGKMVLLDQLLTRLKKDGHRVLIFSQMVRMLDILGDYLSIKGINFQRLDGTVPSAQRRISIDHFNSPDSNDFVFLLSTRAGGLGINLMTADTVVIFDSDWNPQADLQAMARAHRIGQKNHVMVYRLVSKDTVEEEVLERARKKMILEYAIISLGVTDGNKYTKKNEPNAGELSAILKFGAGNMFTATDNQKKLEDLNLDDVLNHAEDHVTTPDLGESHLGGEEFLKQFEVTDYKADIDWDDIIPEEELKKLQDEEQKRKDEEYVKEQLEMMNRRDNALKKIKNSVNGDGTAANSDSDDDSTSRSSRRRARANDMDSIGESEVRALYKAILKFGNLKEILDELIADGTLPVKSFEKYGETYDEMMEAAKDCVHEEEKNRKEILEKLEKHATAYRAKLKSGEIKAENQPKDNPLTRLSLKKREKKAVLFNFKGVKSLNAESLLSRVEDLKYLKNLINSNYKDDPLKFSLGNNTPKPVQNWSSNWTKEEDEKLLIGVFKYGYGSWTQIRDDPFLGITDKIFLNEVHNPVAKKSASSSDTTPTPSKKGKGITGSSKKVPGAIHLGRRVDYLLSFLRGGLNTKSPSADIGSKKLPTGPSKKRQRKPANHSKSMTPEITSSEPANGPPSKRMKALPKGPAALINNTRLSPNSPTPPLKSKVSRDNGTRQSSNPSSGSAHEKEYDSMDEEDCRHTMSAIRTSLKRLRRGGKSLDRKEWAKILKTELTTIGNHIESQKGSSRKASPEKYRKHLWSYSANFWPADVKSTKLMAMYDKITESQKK

Chain of Protein translocase subunit SecA (Escherichia coli (strain K12)) (P10408 whole entry): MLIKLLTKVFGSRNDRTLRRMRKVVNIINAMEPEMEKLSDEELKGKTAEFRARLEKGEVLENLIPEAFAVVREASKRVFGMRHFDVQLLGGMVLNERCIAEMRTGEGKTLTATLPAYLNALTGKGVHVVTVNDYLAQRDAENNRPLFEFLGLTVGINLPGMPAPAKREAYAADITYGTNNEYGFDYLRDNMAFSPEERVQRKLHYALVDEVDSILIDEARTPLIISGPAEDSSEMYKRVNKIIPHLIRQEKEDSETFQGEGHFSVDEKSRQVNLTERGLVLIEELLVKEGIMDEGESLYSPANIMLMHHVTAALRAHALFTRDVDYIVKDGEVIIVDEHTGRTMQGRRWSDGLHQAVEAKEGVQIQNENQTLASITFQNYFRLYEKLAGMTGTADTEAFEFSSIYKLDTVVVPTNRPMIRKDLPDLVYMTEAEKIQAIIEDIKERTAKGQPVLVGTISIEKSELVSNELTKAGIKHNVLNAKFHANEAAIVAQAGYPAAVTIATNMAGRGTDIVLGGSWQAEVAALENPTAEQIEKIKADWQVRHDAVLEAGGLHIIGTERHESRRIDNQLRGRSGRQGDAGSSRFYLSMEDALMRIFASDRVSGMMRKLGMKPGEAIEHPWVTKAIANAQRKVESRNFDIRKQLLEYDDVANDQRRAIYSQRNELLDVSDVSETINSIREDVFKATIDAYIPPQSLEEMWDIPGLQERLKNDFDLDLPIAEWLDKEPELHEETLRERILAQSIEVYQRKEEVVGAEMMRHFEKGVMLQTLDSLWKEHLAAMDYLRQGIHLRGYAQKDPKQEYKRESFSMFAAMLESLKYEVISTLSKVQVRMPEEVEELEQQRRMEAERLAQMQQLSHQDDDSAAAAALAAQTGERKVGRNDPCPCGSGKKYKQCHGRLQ
Chain of Sialic acid-binding Ig-like lectin 9 (Homo sapiens) (Q9Y336 whole entry): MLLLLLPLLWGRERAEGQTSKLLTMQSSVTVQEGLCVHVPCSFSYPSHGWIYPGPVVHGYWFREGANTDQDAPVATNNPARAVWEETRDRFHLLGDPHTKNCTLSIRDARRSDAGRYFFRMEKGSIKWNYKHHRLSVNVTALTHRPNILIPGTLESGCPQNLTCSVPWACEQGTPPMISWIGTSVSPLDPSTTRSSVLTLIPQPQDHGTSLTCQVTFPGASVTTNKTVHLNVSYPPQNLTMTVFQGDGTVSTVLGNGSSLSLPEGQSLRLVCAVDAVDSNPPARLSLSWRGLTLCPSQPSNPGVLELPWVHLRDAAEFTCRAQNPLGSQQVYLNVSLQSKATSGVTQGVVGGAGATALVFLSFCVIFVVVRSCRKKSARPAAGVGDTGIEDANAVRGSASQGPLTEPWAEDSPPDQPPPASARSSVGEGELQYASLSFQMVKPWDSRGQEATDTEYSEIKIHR

SMILES	Percent Effect [1]	Percent Effect [2]	Percent Effect [3]	Percent Effect [4]	Percent Effect (Trypanosoma cruzi)	Percent Effect [5]	Percent Effect [6]	Percent Effect (Homo sapiens)	Percent Effect [7]	Percent Effect [8]	Percent Effect [9]
CCCSCC(=O)NS(=O)(=O)c1ccc2c(c1)OCCO2	-2.66%	-2.63%	5.73%	7.23%	1.5%	3.45%	2.34%	-0.713%	1.47%	0%	-4.12%
Clc1ccc(-n2cc(CNC3CCc4ncnn4C3)cn2)cc1 (configuration not stated)	-0.3%	1.27%	7.38%	3.29%	-2.36%	1.5%	10.6%	7.5%	2.08%	10.1%	-1.43%
O=C(COc1coc(CN2CCCCC2)cc1=O)Nc1ccccc1Cl	-4.47%	4%	6.82%	3.14%	-2.16%	-8.28%	12.2%	-3.22%	10.6%	12.8%	0.706%
c1ccc(-n2ccnc2)c(CNCC2CNc3ccnn3C2)c1 (configuration not stated)	-2.24%	18.2%	-5.79%	12.2%	7.68%	1.07%	2.53%	17.5%	5.83%	21.9%	-7.36%
CC(C)C(C(=O)N1CCC(N(C)c2cccnn2)CC1)n1cncn1 (configuration not stated)	-2.45%	0%	-10.6%	4.35%	-3.49%	4.01%	9.01%	11.7%	-0.493%	1.24%	6.08%
COCC1COCCC12CCN(CCc1ccccc1)CC2 (configuration not stated)	-4.75%	2.7%	0.285%	0.939%	6.84%	-3.33%	16.5%	1.25%	6.93%	8.54%	0.841%
Cc1cc(C(=O)N2CCc3nnc(N)cc3C2)c(C)n1C1CC1	-4.88%	8.86%	-10.1%	0.435%	-1.95%	-3.23%	20.1%	2.81%	7.29%	17.7%	-16.9%
Cc1cc(NC(=O)NCCc2ccsc2)n(C)n1	-0.993%	15.3%	-5.89%	15.8%	0.291%	-0.883%	20.7%	-9.26%	1.05%	10.3%	85%
Fc1ccc(OCc2noc(CN3CCc4cncnc4C3)n2)cc1	-0.114%	13.2%	-14.5%	2.94%	2.26%	-29.5%	18.1%	1.44%	31.9%	21.9%	-2.74%
CC(=O)N1CCC2(CCCN(C(=O)c3ccccc3)C2)C1 (configuration not stated)	-2.42%	0%	11%	-1.1%	-1.57%	3.03%	1.85%	-0.0486%	2.13%	1.28%	5.13%
Cc1cc(C2CCCN(C(=O)c3cnccn3)C2)ccn1 (configuration not stated)	2.59%	6.76%	5.06%	0.392%	-5.93%	0.232%	8.27%	12.6%	2.15%	3.9%	6.76%
Cc1cc(C)nc(N2Cc3cnn(Cc4ccc(F)cc4)c3C2)n1	-6.24%	-2.67%	1.55%	-0.223%	-7.5%	-2.6%	10.6%	33.6%	-6.01%	-6.17%	-5.39%
CCn1nc(C)c2ncnc(NCCCN3CCOCC3)c21	-5.99%	9.33%	-3.7%	9.5%	0.786%	-2.64%	12.2%	-4.74%	5.29%	12.8%	-10.7%
NC(=O)CSCC(=O)N1CCc2cc(Cl)cc(Cl)c2C1	-5.75%	15.6%	4.28%	36.8%	6.98%	-57.9%	9.15%	-7.69%	3.23%	8.64%	-8.22%
Cc1noc(C)c1CNC(=O)N1CCN(Cc2cscn2)CC1	-5.7%	15.8%	-5.03%	9.82%	5.45%	0.766%	3.51%	-2.83%	6.37%	17.1%	-14.9%
Cc1ccc(CN2CCCC3(CCN(S(=O)(=O)N(C)C)C3)C2)o1 (configuration not stated)	-4.24%	10.7%	11.3%	7.3%	-2.17%	3.03%	13.7%	9.85%	7.45%	19.2%	-3.25%
Cn1nnc2c1CCN(Cc1nccs1)C2COCc1ccccc1 (configuration not stated)	-2.95%	2.67%	-19.8%	5.81%	1.77%	5.83%	-8.9%	-0.293%	7.45%	8.97%	-0.607%
CC(C)c1nc(C(=O)N2CCCC(n3cncn3)C2)c[nH]1 (configuration not stated)	-4.19%	11.4%	3.03%	3.06%	-0.308%	0.215%	12.9%	20.5%	4.17%	15.2%	-17%
N#Cc1cc(NC(=O)c2ccsc2)ccc1N1CCC(O)CC1	-2.1%	13.5%	-3.83%	18.9%	5.99%	12.9%	19.3%	27.8%	4.76%	14.6%	-1.54%
CC(C)c1cc(NC(=O)CN2CCc3c(nc(C(C)C)n3C)C2)on1	-0.514%	0%	-3.17%	8.75%	2.62%	-4.98%	17.9%	12%	5.83%	9.76%	-7.27%
O=C(c1ccccn1)N1CCn2cnc(COCC3CC3)c2C1	-2.21%	0%	3.19%	4.7%	-2.86%	3.23%	9.57%	-0.697%	-10.6%	-16.7%	-11%
NC(=O)c1cccc(CC2CCN(C(=O)CO)C2)c1 (configuration not stated)	-1.68%	19.2%	10.3%	10.6%	3.33%	-0.909%	15.4%	2.47%	4.3%	17.5%	-3.86%
